In PubChem BioAssay (NCI):
This is part of a sample that, as a whole, favours compounds with a hit. Of some 79,000 tested, about 15% had one in any assay. Calls of active or inactive are those of the source. No stated cut-off is given here; in the data, active means growth inhibition above about 70%; inactive means the rest.

Experiments:
[1] = NCI Yeast Anticancer Drug Screen. Data for the rad50 strain (AID 155);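 further: 0% = growth of vehicle-only cultures of the same strain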; settings: S. cerevisiae rad50 strain growth inhibition, hits give high values
Summary of the method: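 Relative growth inhibition (compound vs vehicle) was measured in yeast with a defined repair-gene alteration.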

[2] = NCI Yeast Anticancer Drug Screen. Data for the mec2-1 strain (AID 157); settings: S. cerevisiae mec2-1 strain, hits give high values
Summary of the method: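 mec2-1 yeast strain, carrying an alteration in DNA damage repair or cell cycle control, was exposed to compounds; growth inhibition was measured relative to vehicle-treated controls.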

[3] = NCI Yeast Anticancer Drug Screen. Data for the sgs1 mgt1 strain (AID 161);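 further: 0% = growth of cultures given vehicle only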; settings: S. cerevisiae sgs1 mgt1 strain, hits give high values
Summary of the method: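 Compounds are added to genetically altered yeast, and growth is compared with cultures given vehicle alone to give percent inhibition.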

[4] = NCI Yeast Anticancer Drug Screen. Data for the cln2 rad14 strain (AID 165);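 further: 0% = growth equal to vehicle treated cultures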; settings: S. cerevisiae cln2 rad14 strain, hits give high values
Summary of the method: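 Yeast carrying cln2 and rad14 alterations (cell cycle control and DNA damage repair) were exposed to compounds. Growth inhibition was measured against vehicle-treated controls.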

[5] = NCI Yeast Anticancer Drug Screen. Data for the bub3 strain (AID 167); settings: S. cerevisiae bub3 mutant strain, hits give high values
Summary of the method: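 Screening used yeast with an engineered genetic alteration affecting cell cycle control. Compound-exposed cultures were compared with vehicle cultures, and reduced growth was taken as inhibition.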

[6] = NCI Yeast Anticancer Drug Screen. Data for the mlh1 rad18 strain (AID 175); settings: S. cerevisiae mlh1 rad18 strain growth inhibition, hits give high values
Summary of the method: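 Growth inhibition of the yeast strain was measured after compound exposure and expressed relative to vehicle-treated controls. The strain carries defined defects in DNA damage repair.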

[7] = at 5.0 µM (retest, dose inferred, filed as 0.5)
[8] = at 50.0 µM (retest, dose inferred, filed as 5.0)

Measured: growth inhibition

Nc1ccccc1C(=O)c1ccccc1
active: [1]; at 50.0 µM 76.2% | [6]; at 50.0 µM 75.7%
inactive: [1]; [7] 4% | [1]; [8] 8% | [2]; [7] 1% | [2]; [8] 4% | [2]; at 50.0 µM 11% | [3]; [7] 1% | [3]; [8] 10% | [3]; at 50.0 µM 38.1% | [4]; [7] 4% | [4]; [8] 1% | [4]; at 50.0 µM 3.25% | [5]; [7] 0% | [5]; [8] -3% | [5]; at 50.0 µM 47.2% | [6]; [7] 4% | [6]; [8] 5%

O=C(O)C(Br)C(Br)C(=O)O.[Ag] (configuration not stated)
active: [1]; [7] 99% | [1]; [8] 99% | [1]; at 50.0 µM 98.8% | [2]; [7] 100% | [2]; [8] 100% | [2]; at 50.0 µM 99.3% | [3]; [7] 99% | [3]; [8] 100% | [3]; at 50.0 µM 98.7% | [4]; [7] 97% | [4]; [8] 99% | [4]; at 50.0 µM 99.1% | [5]; [7] 99% | [5]; [8] 99% | [5]; at 50.0 µM 98.8% | [6]; [7] 99% | [6]; [8] 99% | [6]; at 50.0 µM 99.2%

C#CC1(OC(C)=O)CCC2C3CC=C4C=C(OC(C)=O)CCC4(C)C3CCC21C (configuration not stated)
active: [1]; at 50.0 µM 90.5% | [3]; at 50.0 µM 86.9%
inactive: [1]; [7] 16% | [1]; [8] 48% | [2]; [7] -1% | [2]; [8] 17% | [2]; at 50.0 µM 40.2% | [3]; [7] 2% | [3]; [8] 56% | [4]; [7] 10% | [4]; [8] 15% | [4]; at 50.0 µM -0.6% | [5]; [7] 1% | [5]; [8] 3% | [5]; at 50.0 µM 13.9% | [6]; [7] 2% | [6]; [8] -4% | [6]; at 50.0 µM 61.1%

O=S(=O)(F)c1ccc(Cl)cc1
inactive: [1]; [7] 22% | [2]; [7] 4% | [2]; at 50.0 µM 20.9% | [3]; [7] 9% | [4]; [7] 3% | [4]; at 50.0 µM 49.7% | [5]; [7] 12% | [6]; [7] 13%
active: [1]; [8] 97% | [1]; at 50.0 µM 85.5% | [2]; [8] 84% | [3]; [8] 92% | [3]; at 50.0 µM 82.3% | [4]; [8] 90% | [5]; [8] 97% | [5]; at 50.0 µM 70.9% | [6]; [8] 98% | [6]; at 50.0 µM 90.8%

CN(C=O)NC(=O)N(CCCl)N=O
inactive: [1]; [7] 19% | [1]; [8] 21% | [1]; at 50.0 µM 55.2% | [2]; [7] 13% | [2]; [8] 1% | [2]; at 50.0 µM 62.5% | [3]; [7] 22% | [3]; [8] 21% | [3]; at 50.0 µM -13.2% | [4]; [7] 23% | [4]; [8] 16% | [4]; at 50.0 µM 11.2% | [5]; [7] 12% | [5]; [8] 4% | [5]; at 50.0 µM -9.1% | [6]; [7] 16% | [6]; [8] 23% | [6]; at 50.0 µM -11.4%

Oc1c(Cl)cc(Cl)c2ccccc12.[Cu+2]
active: [1]; [8] 91% | [1]; at 50.0 µM 99.3% | [2]; [8] 77% | [2]; at 50.0 µM 99.1% | [3]; [8] 91% | [3]; at 50.0 µM 99.2% | [4]; at 50.0 µM 98.7% | [5]; [8] 93% | [5]; at 50.0 µM 99.5% | [6]; [8] 93% | [6]; at 50.0 µM 99.2%
inactive: [1]; [7] -5% | [2]; [7] -34% | [3]; [7] -5% | [4]; [7] -1% | [4]; [8] 32% | [5]; [7] -2% | [6]; [7] 0%

C/C(=N\N=C(/[Se])N1CCC(C)CC1)c1ccccn1
inactive: [1]; [7] 27% | [2]; [7] 24% | [3]; [7] 9% | [4]; [7] 4% | [4]; [8] -9% | [4]; at 50.0 µM 47% | [5]; [7] 6% | [5]; [8] 20% | [6]; [7] 4%
active: [1]; [8] 94% | [1]; at 50.0 µM 94.5% | [2]; [8] 91% | [2]; at 50.0 µM 96% | [3]; [8] 71% | [3]; at 50.0 µM 99.2% | [5]; at 50.0 µM 84.5% | [6]; [8] 76% | [6]; at 50.0 µM 98%

COc1ccc(/C=C\[N+](=O)[O-])cc1OC
inactive: [1]; [7] 47% | [2]; [7] 27% | [3]; [7] 25% | [4]; [7] 12% | [5]; [7] 14% | [6]; [7] 28%
active: [1]; [8] 97% | [1]; at 50.0 µM 99.4% | [2]; [8] 99% | [2]; at 50.0 µM 99.7% | [3]; [8] 99% | [3]; at 50.0 µM 99.7% | [4]; [8] 99% | [4]; at 50.0 µM 99% | [5]; [8] 99% | [5]; at 50.0 µM 99.3% | [6]; [8] 99% | [6]; at 50.0 µM 99.5%

CC[PH+](CC)CC[S-].CC[PH+](CC)CC[S-].[Au+].[Au+]
inactive: [1]; [7] 5% | [1]; [8] 13% | [1]; at 50.0 µM 46.4% | [2]; [7] 14% | [2]; [8] 18% | [2]; at 50.0 µM -0.55% | [3]; [7] 12% | [3]; [8] 23% | [3]; at 50.0 µM 11.2% | [4]; [7] 4% | [4]; [8] 6% | [4]; at 50.0 µM -12.4% | [5]; [7] 14% | [5]; [8] 7% | [5]; at 50.0 µM 8.1% | [6]; [7] 55% | [6]; [8] 15% | [6]; at 50.0 µM -35.8%
